High-throughput results as filed in PubChem BioAssay.
Vif-A3F inh: inhibitors of Vif-A3F interaction; Potency, µM (top dose mostly 46.1 µM), inactives show at the top dose activity, negative = active; HeLa A3F-eYFP + Vif (tagged APOBEC3F with the HIV-1 protein that degrades it), YFP fluorescence increase; 390,000 tested, 0.2% active; also: potency is read from the fitted curve at half-maximal effect; % of control where 0% means no effect; nearly all actives have a fitted effect of over 65% in size
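HeLa cells stably expressing A3F-eYFP plus Vif, plated and incubated overnight at 37 deg C, then exposed to compounds overnight at 37 deg C. Blocked degradation read as raised yellow fluorescence (Ex 488/Em 500-530).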
IL1B secr inh: blocks inflammasome-driven IL-1 beta release; THP-1 LPS/ATP IL-1B secretion, AlphaLISA, 16 h; stronger effect = lower value; activity change, % at 57.5 µM; 360,000 tested, 4.7% active; in the data active = activity change below about -50%; inconclusive = mostly about -30% to -49%; also: % is scaled to controls: 0 for no effect and ±100 for the full control effect
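Secreted IL-1B measured by AlphaLISA bead assay after 16 h compound exposure of THP-1 cells; compounds (final up to 57.5 uM) added 1 h before LPS (250 ng/mL) and ATP (1.25 mM) stimulation; lower signal means less secretion.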
SW480 rereplic: inducers of DNA re-replication in SW480 colon cancer cells. SW480 DNA re-replication, Hoechst DNA content imaging, 48 h. Potency, µM (series often up to 46.1 µM), inactives show top-dose re-replication activation, hits mostly activators. 340,000 tested, 1.8% active. AID 624297; also: potency is read from the fitted curve at half-maximal effect; % of control where 0% means no effect; nearly all actives have a fitted effect of over 55% in size
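SW480 cells exposed to compounds for 48 hr at 37 C, 5% CO2, then Hoechst-stained 40 min. Nuclear DNA content imaged by fluorescence scanning (405 nm excitation, 500-530 nm emission); re-replication scored as increased high-intensity nuclei.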
Vif-A3G inh: inhibitors of Vif-APOBEC3G interaction; HeLa A3G-eYFP + Vif (tagged APOBEC3G with the HIV-1 protein that degrades it), YFP fluorescence, overnight; Potency, µM (highest dose often 46.1 µM), for the others: at the top dose activity, negative = active, most hits filed as inhibitors; 410,000 tested, 0.076% active; AID 602310; also: potency is read from the fitted curve at half-maximal effect; % is scaled to controls: 0 for no effect and ±100 for the full control effect; nearly all actives have a fitted effect of over 60% in size
Target sequence (Q9HC16 whole entry, looked up): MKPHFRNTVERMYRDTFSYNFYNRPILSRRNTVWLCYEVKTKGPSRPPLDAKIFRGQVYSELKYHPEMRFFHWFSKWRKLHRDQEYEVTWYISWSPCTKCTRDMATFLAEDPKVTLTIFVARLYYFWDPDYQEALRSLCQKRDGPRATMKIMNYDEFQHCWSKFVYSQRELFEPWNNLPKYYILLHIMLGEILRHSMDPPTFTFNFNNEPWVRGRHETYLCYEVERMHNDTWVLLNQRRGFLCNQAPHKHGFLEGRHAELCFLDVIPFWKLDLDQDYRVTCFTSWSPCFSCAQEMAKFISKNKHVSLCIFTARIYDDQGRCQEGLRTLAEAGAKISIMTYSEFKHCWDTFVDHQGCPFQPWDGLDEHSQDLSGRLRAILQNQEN
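Read-out is eYFP fluorescence (Ex 488/Em 500-530) from Vif-expressing HeLa A3G-eYFP cells; more signal means A3G escaped Vif-mediated degradation. Cells plated overnight, compound pinned in, incubated overnight at 37 deg C.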
Giardia killer: Giardia lamblia killing; activity change, % at 7.66 µM, hits read low; Giardia lamblia trophozoite viability; 340,000 tested, 0.15% active; in the data active = activity change below about -80%; inconclusive = between about -30% and that limit;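 also: parasites exposed to compound for two days anaerobically before the ATP read; % is scaled to controls: 0 for no effect and ±100 for the full control effect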
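Luminescent ATP signal served as the viability read-out, measured 15-30 min after adding ATP detection reagent to trophozoites that had been incubated with compounds for 48 hrs at 37 deg C anaerobically at 100 cells/well.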
MCF10A rerep: inducers of DNA re-replication in MCF 10A breast cells; MCF 10A DNA re-replication, Hoechst nuclear intensity, 48 h; Potency, µM (highest dose often 46.1 µM), inactives show at the top dose activity, positive = re-replication, usual class: activators; 350,000 tested, 2.9% active; AID 624296; also: potency is read from the fitted curve at half-maximal effect; % of control where 0% means no effect; nearly all actives have a fitted effect of over 50% in size
Numbers without * were called inactive; ? = inconclusive; . = no result shown; ! = not active in a repeat. The list is not random: actives were taken first. Their share in the collection is about 6.9%. Unless noted, calls follow the shape of the dose curve; as a rule, active = well fitted curve in the direction sought with a large enough effect; inconclusive = small, poorly fitted or top-dose-only effect, or another doubt; inactive = no such curve, though single readings can be large; an effect the other way counts as inactive or inconclusive.

SMILES	Vif-A3F inh	IL1B secr inh	SW480 rereplic	Vif-A3G inh	Giardia killer	MCF10A rerep
COc1ccccc1N1CCN(c2ccc([N+](=O)[O-])cc2Cl)CC1	-8%	0	18µM*	?	15	7.3µM*
O=C(NCc1ccco1)c1cc([N+](=O)[O-])ccc1N1CCCCC1	4%	-17	3%	-2%	-18	?
CCOCCCNC(=O)/C(C#N)=C/c1cc(OC)c(O)c([N+](=O)[O-])c1	-13%	0	?	?	-21	4.6µM*
COc1ccc(-c2nn(-c3ccccc3)cc2/C=N/NC(N)=S)cc1OC	-5%	-13	2.1µM*	?	-4	1.6µM*
COc1ccc(NC(=S)N(C)CC2COc3ccccc3O2)cc1 (configuration not stated)	-13%	-16	-20%	0%	-5	0.65µM*
O=c1c2ccccc2nc(/C=C/c2cccc([N+](=O)[O-])c2)n1CCO	-9%	?	-3%	-12%	14	-31%
COc1ccc(OC)c(NC(=O)c2c(C)oc3ncnc(N4CCOCC4)c23)c1	-2%	.	.	1%	.	.
COc1ccc(C(=O)Nc2nnc(C3=COCCO3)o2)cc1	?	11	18%	-2%	-11	3%
CCOc1ccccc1NC(=O)C1CCN(S(=O)(=O)c2cc(Br)cc3c2N(C(C)=O)CC3)CC1	1%	.	.	1%	.	.
O=c1c2c([nH]c3ccc(Br)cc13)CCCC2	2%	-10	-7%	-4%	5	22%
CCOC(=O)c1cnc(-n2nc(C)cc2C)nc1NNc1nc(-c2ccccc2)cc(-c2ccccc2)n1	7.1µM*	23	?	1%	-10	?
COc1ccc(-c2nc(N/N=C(\C)c3ccc(O)cc3)c3ccccc3n2)cc1	6%	-8	?	-5%	?	?
COc1cccc(C2C(C(=O)Nc3ccc(Cl)cc3)=C(C)Nc3c(C(=O)Nc4ccccc4)cnn32)c1OC (configuration not stated)	-6%	.	.	-2%	.	.
Cc1ccc(Cl)cc1NC(=O)c1ccccc1OCC(=O)Nc1ccc(Cl)cc1	2%	4	-31%	-2%	0	9.2µM*
Cc1cc(C)c(NC(=O)Cn2nc(-c3ccncc3)ccc2=O)c(C)c1	4%	.	.	-3%	.	.
COc1cc(NC(=O)Cc2ccc(S(=O)(=O)N3CCOCC3)s2)c(OC)cc1Cl	9%	12	12%	0%	29	10%
CCNC(=O)/C(C#N)=C/c1c(N(Cc2ccccc2)Cc2ccccc2)nc2ccccn2c1=O	-10%	-55*	-158%	-27%	16	12%
CC1=CC(c2ccccc2)=NS(=O)(=O)N1	-1%	-104*	?	-3%	-1	-2%
CS(=O)(=O)c1ccccc1C(=O)N(CCc1ccccc1)Cc1ccccc1	5%	0	6%	2%	10	14%
Cc1cc(-c2ccc(C)c(S(=O)(=O)NCC3CCN(Cc4ccc(F)cc4)CC3)c2)on1	2%	-88*	2.9µM*	0%	3	13%
O=C(/C=C/c1ccccc1[N+](=O)[O-])Nc1cccc(S(=O)(=O)NC2=NCCCCC2)c1	5%	-16	3%	1%	-18	-38%
COc1nc(NCCN2CCOCC2)nc(Nc2ccccc2)n1	2%	8	-5%	2%	-9	-17%
CC(NC(=S)Nc1ccc(Cl)cc1Cl)C(c1cccs1)N1CCCC1 (configuration not stated)	?	-81*	20%	0%	-29	?
CC(=O)Nc1ccc(S(=O)(=O)Nc2nc3ccccc3nc2Nc2ccc(N)cc2)cc1	13µM*	9	22%	-7%	12	-1%
CCCc1cc(=O)n2[nH]c(SCc3ccc(Cl)cc3)nc2n1	2%	-72*	27%	-2%	-18	21%
SMILES	Vif-A3F inh	IL1B secr inh	SW480 rereplic	Vif-A3G inh	Giardia killer	MCF10A rerep
COc1ccccc1-c1noc(-c2ccc(N3CCN(c4ccccc4)CC3)c([N+](=O)[O-])c2)n1	5%	.	.	1%	.	.
c1coc(CNc2ncnc3c2nc2n3CCCC2)c1	.	.	.	3%	.	.
Cc1ccc(N2N=C(c3ccc(F)cc3)CC2c2ccco2)cc1 (configuration not stated)	-12%	9	?	-1%	1	5.8µM*
COCCNc1nc(NCc2ccccc2F)c2sccc2n1	.	-19	.	-11%	.	.
O=C(NCc1ccc(F)cc1)C(c1ccccc1)c1ccccc1	0%	?	15%	-1%	-15	9%
Cc1ccc(CNC(=O)CSc2nc3ccccc3nc2Cc2ccc(C)cc2)cc1	0%	.	.	0%	.	.
CSc1ccc(-c2nc3ncccn3c2Nc2ccc(C)c(C)c2)cc1	-7%	.	.	-1%	.	.
CCOc1ccc(-c2cn3c(n2)sc2cc(C(=O)NCCCN(CC)CC)ccc23)cc1	1%	.	.	?	.	.
O=S(=O)(Nc1nc2ccccc2nc1N1CCN(c2ccccc2F)CC1)c1ccc(Cl)cc1	-4%	40	-2%	0%	-7	10µM*
O=C(Cc1cccs1)N(Cc1cccs1)C1(C(=O)NC2CCCCC2)CCCCC1	-2%	-52*	3%	0%	11	9%
Cn1cnnc1SCC(=O)NNC(=O)COc1ccc(Cl)cc1	-2%	-4	-17%	0%	7	0.58µM*
CCOC(=O)c1c(C)[nH]c(CCC(=O)Nc2ccc(N(CC)CC)cc2C)c1C	-3%	.	.	-3%	.	.
COc1ccc(C(=O)/C=C/c2cccc(OCc3ccccc3)c2)cc1CSCC(=O)O	-1%	-86*	21%	?	3	12%
CC(=O)Nc1ccc(NC(=S)NC(=O)/C=C/c2ccco2)cc1	0%	32	-7%	-12%	13	-1%
COC(=O)c1ccc(-n2c(C)cc(C(=O)CSc3cccc[n+]3[O-])c2C)cc1	7%	11	-4%	0%	10	1.3µM*
CCCn1nnc(NC(=O)/C=C/c2ccco2)n1	-4%	-14	21µM*	0%	1	30%
COc1ccccc1[C@@H]1C(c2cccc(Cl)c2)=NN(c2ccccc2)[C@H]1C(=O)N1CCOC1=O	0%	-2	2.6µM*	0%	-6	?
CSCCOC(=O)COc1ccc(/C=N/NC(=O)c2nn(C)cc2Cl)cc1	-3%	-69*	11%	-1%	-10	-21%
Cc1ccc(C)c(Nc2nnc(-c3ccc(C)c(S(=O)(=O)N4CCN(C)CC4)c3)c3ccccc23)c1	-2%	.	.	-4%	.	.
O=C1CCC[C@@H]2[C@@H](Cc3ccccc3)[C@@H](Nc3ccccc3)C[C@@H]3CCN1[C@@H]32	.	.	.	-3%	.	.
C#CCN(C[C@@H]1[C@@H](OC(=O)NCc2ccco2)[C@@H](OC(=O)NCc2ccco2)Cn2c(=O)ccc(=O)n21)S(=O)(=O)c1ccc(C)cc1	0%	-109*	.	-27%	.	.
